# In paper PMC7862700, “An all-to-all approach to the identification of sequence-specific readers for epigenetic DNA modifications on cytosine”:
# What was measured:
# Assay in all cases: DAPPL (digital affinity profiling via proximity ligation, sequencing); 10 mM Tris-HCl pH 7.5, 50 mM NaCl, 1 mM DTT, 4% glycerol, room temperature, 30 min; GST-TFs on glutathione beads, 16-mer random dsDNA library, 0.1% formaldehyde crosslink after washing; high values mean tight binding
# Conditions in all cases: protein: recombinant; tags: N-terminal GST; dsDNA, one strand shown
# FLI1 = molecular target: T1, FLI1 (Homo sapiens, UniProt Q01543 1-452)
# T1 sequence: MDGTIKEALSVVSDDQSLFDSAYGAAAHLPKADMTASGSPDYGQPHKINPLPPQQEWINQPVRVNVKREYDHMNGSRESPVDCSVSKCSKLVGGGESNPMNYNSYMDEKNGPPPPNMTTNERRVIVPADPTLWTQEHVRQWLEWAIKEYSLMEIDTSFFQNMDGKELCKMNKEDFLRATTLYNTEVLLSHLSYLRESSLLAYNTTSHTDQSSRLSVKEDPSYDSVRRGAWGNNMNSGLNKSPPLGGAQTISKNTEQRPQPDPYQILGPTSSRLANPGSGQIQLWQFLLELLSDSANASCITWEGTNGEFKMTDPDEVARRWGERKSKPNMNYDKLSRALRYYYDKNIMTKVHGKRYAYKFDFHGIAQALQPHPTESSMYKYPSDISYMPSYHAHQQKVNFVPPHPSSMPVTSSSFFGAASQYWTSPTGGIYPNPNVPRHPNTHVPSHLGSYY
# Outline: (§1)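 Pools of DNA-barcoded human transcription factors, expressed in yeast as GST fusions on glutathione beads and combined with a tag-only sample, were incubated with 200 nmole of a 16-mer random double-stranded DNA library. Incubation took 30 min at room temperature in Tris/NaCl/DTT/glycerol buffer and was followed by washing, 0.1% formaldehyde crosslinking, proximity ligation (BsaI/T4 ligase, 1 h, 37 °C), PCR amplification and sequencing on an Illumina NextSeq500. Binding signal is the ratio of a hexamer's read frequency for a factor to its frequency for the tag-only sample.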
# ELK1 = molecular target: T2, ELK1 (Homo sapiens, UniProt P19419 1-428)
# T2 sequence: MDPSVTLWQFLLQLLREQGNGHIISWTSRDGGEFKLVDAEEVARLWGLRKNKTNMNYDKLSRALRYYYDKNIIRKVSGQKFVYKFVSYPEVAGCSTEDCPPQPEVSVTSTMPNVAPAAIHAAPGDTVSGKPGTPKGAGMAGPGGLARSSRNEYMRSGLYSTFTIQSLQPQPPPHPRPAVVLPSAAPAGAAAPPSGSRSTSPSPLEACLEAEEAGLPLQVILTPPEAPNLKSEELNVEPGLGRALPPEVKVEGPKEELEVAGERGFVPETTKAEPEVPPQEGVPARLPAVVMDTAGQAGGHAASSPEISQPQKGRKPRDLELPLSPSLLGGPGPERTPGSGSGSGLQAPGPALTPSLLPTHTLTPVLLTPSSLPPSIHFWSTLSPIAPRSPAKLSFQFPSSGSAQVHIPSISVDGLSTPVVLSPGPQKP
# Outline: as §1
# GABPA = molecular target: T3, GABPA (Homo sapiens, UniProt Q06546 1-454)
# T3 sequence: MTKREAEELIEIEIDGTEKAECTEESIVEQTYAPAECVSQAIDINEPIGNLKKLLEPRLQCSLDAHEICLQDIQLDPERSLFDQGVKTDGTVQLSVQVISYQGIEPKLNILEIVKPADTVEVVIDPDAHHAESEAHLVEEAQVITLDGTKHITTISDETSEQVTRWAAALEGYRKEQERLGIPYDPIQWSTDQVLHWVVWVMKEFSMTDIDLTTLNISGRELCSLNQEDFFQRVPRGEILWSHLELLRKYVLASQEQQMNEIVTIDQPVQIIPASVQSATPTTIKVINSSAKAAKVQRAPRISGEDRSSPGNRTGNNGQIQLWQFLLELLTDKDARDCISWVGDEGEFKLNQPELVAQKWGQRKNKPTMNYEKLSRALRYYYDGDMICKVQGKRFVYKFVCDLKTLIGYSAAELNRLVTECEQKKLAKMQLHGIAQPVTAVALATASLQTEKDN
# Outline: as §1
# ERG = molecular target: T4, ERG (Homo sapiens, UniProt P11308 1-479)
# T4 sequence: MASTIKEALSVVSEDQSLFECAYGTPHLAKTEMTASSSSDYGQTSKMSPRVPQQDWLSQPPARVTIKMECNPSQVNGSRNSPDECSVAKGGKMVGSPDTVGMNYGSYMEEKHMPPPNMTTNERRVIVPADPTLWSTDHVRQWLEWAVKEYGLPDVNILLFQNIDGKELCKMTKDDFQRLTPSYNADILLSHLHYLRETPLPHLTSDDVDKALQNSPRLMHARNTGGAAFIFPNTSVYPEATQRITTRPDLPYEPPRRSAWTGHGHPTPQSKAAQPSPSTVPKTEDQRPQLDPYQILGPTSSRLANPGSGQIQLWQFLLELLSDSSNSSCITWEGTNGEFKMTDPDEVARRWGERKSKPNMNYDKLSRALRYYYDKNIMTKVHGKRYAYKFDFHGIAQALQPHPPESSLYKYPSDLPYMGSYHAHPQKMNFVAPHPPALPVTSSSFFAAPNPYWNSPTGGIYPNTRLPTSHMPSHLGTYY
# Outline: as §1
# ELF1 = ELF1 (Homo sapiens, UniProt P32519 1-619)
# Outline: as §1
# EHF = molecular target: T5, EHF (Homo sapiens, UniProt Q9NZC4 1-300)
# T5 sequence: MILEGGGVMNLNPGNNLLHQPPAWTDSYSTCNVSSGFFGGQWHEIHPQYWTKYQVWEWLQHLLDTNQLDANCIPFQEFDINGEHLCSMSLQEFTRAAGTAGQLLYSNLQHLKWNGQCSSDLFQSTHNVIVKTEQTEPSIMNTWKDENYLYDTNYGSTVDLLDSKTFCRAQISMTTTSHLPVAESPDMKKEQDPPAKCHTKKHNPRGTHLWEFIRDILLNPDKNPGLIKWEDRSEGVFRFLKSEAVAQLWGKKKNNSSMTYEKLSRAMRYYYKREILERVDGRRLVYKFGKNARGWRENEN
# Outline: as §1
# SPI1 = SPI1 (Homo sapiens, UniProt P17947 1-270)
# Outline: as §1
# SPIB = SPIB (Homo sapiens, UniProt Q01892 1-262)
# Outline: as §1
# ELK3 = molecular target: T6, ELK3 (Homo sapiens, UniProt P41970 1-407)
# T6 sequence: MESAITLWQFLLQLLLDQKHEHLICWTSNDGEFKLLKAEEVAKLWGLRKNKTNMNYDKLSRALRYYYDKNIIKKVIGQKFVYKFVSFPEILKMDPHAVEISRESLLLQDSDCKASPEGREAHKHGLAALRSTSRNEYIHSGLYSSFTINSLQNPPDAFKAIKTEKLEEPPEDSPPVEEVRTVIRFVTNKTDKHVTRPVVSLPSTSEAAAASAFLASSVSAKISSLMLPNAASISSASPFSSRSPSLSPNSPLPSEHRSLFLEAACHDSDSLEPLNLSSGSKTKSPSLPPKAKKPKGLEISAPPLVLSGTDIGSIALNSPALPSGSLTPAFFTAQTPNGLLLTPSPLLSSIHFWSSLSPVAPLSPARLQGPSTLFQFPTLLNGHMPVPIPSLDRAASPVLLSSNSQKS
# Outline: as §1
# Chain of SPIB (Q01892 whole entry): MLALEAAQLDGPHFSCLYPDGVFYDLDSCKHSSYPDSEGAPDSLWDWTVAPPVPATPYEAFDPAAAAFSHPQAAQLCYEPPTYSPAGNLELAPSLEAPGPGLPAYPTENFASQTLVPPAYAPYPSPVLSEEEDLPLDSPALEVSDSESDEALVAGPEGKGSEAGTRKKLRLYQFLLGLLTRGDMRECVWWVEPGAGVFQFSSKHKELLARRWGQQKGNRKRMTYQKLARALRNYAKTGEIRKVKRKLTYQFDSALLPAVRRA
# Chain of ELF1 (P32519 whole entry): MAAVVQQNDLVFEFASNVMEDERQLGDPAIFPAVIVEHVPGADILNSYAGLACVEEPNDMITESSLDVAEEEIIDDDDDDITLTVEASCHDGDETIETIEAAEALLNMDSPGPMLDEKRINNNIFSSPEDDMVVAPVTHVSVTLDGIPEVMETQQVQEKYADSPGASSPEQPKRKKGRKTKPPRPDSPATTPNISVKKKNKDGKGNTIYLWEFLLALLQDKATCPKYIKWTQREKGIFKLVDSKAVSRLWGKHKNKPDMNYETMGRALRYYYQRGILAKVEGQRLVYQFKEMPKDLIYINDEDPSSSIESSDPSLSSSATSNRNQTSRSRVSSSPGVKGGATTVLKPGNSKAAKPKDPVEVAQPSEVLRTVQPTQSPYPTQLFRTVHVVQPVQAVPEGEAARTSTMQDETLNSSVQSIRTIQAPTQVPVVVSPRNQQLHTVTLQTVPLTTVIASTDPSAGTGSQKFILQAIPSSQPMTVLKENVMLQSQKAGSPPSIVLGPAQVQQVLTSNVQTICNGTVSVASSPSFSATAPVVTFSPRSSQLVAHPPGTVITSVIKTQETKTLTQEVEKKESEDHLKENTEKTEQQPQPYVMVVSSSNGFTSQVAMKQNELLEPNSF
sequence,measurement,setting,value
TGCATT,binding signal,FLI1,"1.34 fold enrichment (6-mer frequency, TF over GST control)"
same,binding signal,ELK1,"1.34 fold enrichment (6-mer frequency, TF over GST control)"
same,binding signal,GABPA,"1.37 fold enrichment (6-mer frequency, TF over GST control)"
same,binding signal,ERG,"1.24 fold enrichment (6-mer frequency, TF over GST control)"
same,binding signal,ELF1,"1.33 fold enrichment (6-mer frequency, TF over GST control)"
same,binding signal,EHF,"1.3 fold enrichment (6-mer frequency, TF over GST control)"
same,binding signal,SPI1,"1.31 fold enrichment (6-mer frequency, TF over GST control)"
same,binding signal,SPIB,"1.34 fold enrichment (6-mer frequency, TF over GST control)"
same,binding signal,ELK3,"1.35 fold enrichment (6-mer frequency, TF over GST control)"
